An excerpt weighted towards active compounds, which were near 4.1% of everything screened.
DAX1 inh-1: DAX1 (NR0B1) inhibition, primary screen. inhibition, % at 6.8 µM. HEK293T StAR-luciferase reporter, SF-1/DAX-1 repression relief. hit rate 1.1% among 370,000. AID 652010;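 active = inhibition above the mean over all tested compounds plus 3 SD, cut at about 3.6% in these data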;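 note: higher inhibition means more luminescence from relief of DAX-1 repression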
hgDAF12 agonist: hgDAF-12 agonism, primary luciferase screen; HEK293 GAL4-hgDAF12 UAS-luciferase reporter, agonist luminescence; normalized to butyrate control; activation, % at 6.8 µM; hit rate 1.8% among 370,000; AID 687014;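 active = activation above a cutoff set at the mean of all screened compounds plus 3 SD, cut at about 10% in these data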
ssDAF-12 act: activates DAF-12 receptor from parasite S. stercoralis; HEK293 ssDAF-12/GRIP1 lit1-tk-luc reporter, luminescence; % of 3 µM dafachronic acid response; hit rate 1% among 370,000; activation, % at 6.8 µM;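 active = activation above the mean over all tested compounds plus 3 SD, cut at about 0.9% in these data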
DAX1 inh-2: inhibitors of human orphan nuclear receptor DAX1 (NR0B1); P51843; HEK293 Gal4-DAX1 luciferase reporter, luminescence; inhibition, % at 6.75 µM; hit rate 0.99% among 340,000; AID 504766;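 active = inhibition above the mean over all tested compounds plus 3 SD, cut at about 4.2% in these data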;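 note: inhibition shows as a rise in luminescence from relieved DAX1 repression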
Target sequence (P51843 207-470 limits assumed): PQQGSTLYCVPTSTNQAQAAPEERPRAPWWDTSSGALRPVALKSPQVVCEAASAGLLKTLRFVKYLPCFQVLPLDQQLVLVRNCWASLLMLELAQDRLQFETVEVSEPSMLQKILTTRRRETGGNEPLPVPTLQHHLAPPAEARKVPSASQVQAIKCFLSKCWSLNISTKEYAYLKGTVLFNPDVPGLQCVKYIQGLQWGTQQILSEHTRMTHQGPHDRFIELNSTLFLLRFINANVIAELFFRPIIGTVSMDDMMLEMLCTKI
hcDAF12 agonist: activators of H. contortus DAF-12 nuclear receptor; activation, % at 6.8 µM; hit rate 1.4% among 370,000; HEK293 hcDAF-12 lit1-tk-luc reporter, luminescence; 0% DMSO, 100% Δ7-dafachronic acid;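 active = activation above the mean of all tested compounds plus 3 SD, cut at about 5.5% in these data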
DAX1 conf: NR0B1 (human) inhibition, confirmation; HEK293T StAR-promoter luciferase reporter, SF-1/DAX-1 repression; inhibition, % at 6.8 µM; hit rate 87% among 2,400; shares compounds with DAX1 inh-1;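 active = inhibition above the average of every tested compound plus 3 SD, cut at about 3.8% in these data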;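 note: active compounds raise luminescence by relieving repression of the StAR reporter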
SF1 mutant ctr: counter-screen for DAX1 inhibitors: nonselective inhibitors with SF-1 AF2 mutant | AID 652136 | shares compounds with DAX1 inh-1 | inhibition, % at 6.8 µM | HEK293 StAR-luciferase, luminescence | hit rate 78% among 2,400;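 active = inhibition above the mean of all tested compounds plus 3 SD, cut at about 3% in these data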
LXRb hcDAF ctr: LXR-beta agonism as hcDAF-12 counter-screen; AID 743027; HEK293 Gal4-LXR tk-luc reporter, luminescence, 24 h; normalized: DMSO 0%, positive control 100%; shares compounds with hcDAF12 agonist; activation, % at 6.8 µM; 3,400 tested, under 10 active;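 active = mean percent activation of the reporter above a cutoff set as the average over tested compounds plus their standard deviation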
hcDAF12 conf: hcDAF-12 agonism, confirmation assay; shares compounds with hcDAF12 agonist; HEK293 hcDAF-12 lit1-tk-luc reporter, luminescence; % of Δ7-dafachronic acid response; activation, % at 6.8 µM; hit rate 61% among 3,400; AID 743032;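 active = mean activation across triplicate tests above the threshold derived from the earlier primary screen, cut at about 5.5% in these data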
Large screens that a line does not name were inactive (follow-up assays come after a bar, where shown).

c1ccc(-c2csc(Nc3ccc4c(c3)OCCO4)n2)cc1	DAX1 inh-1 6.9, hgDAF12 agonist 18.6, ssDAF-12 act 3.1, hcDAF12 agonist 15.0 | DAX1 conf 19.9 | SF1 mutant ctr 7.0 | LXRb hcDAF ctr inactive | hcDAF12 conf 16.3
Cc1ccc(C(=O)Nc2ccc3c(c2)nc2n3CCSC2)cc1	DAX1 inh-1 4.6, hcDAF12 agonist 7.0 | DAX1 conf 13.0 | SF1 mutant ctr 7.5 | LXRb hcDAF ctr inactive | hcDAF12 conf inactive
Cc1ccn2c(CC(C)(C)C)c(-c3ccc(F)cc3)nc2c1	DAX1 inh-1 5.6, hcDAF12 agonist 6.7 | DAX1 conf 8.8 | SF1 mutant ctr 6.6 | LXRb hcDAF ctr inactive | hcDAF12 conf inactive
O=C(Cn1ccc([N+](=O)[O-])n1)N1CCCCCC1	none
Cc1ccc(-n2nc3ccc(NC(=O)C(C)C)cc3n2)cc1	DAX1 inh-1 5.1, hgDAF12 agonist 17.3, ssDAF-12 act 1.0, hcDAF12 agonist 9.8 | DAX1 conf 15.8 | SF1 mutant ctr 7.7 | LXRb hcDAF ctr inactive | hcDAF12 conf 6.8
COc1ccc(NC(=O)c2cc3ccccn3n2)cc1	DAX1 inh-1 7.9, hcDAF12 agonist 9.2 | DAX1 conf 15 | SF1 mutant ctr 5.8 | LXRb hcDAF ctr inactive | hcDAF12 conf 5.8
O=C(N/N=C/C(Cl)=C/c1ccccc1)c1ccncc1	none (no result: DAX1 inh-2)
CSc1ccc(/C=C/c2ccc3cccc(O)c3n2)cc1	DAX1 inh-1 5.0, hgDAF12 agonist 34, ssDAF-12 act 3.2, hcDAF12 agonist 22 | DAX1 conf 16 | SF1 mutant ctr 7.1 | LXRb hcDAF ctr inactive | hcDAF12 conf 11
Cc1cc(C)nc(Nc2nc(-c3ccccc3)cs2)n1	DAX1 inh-1 4.5, hgDAF12 agonist 18.4, ssDAF-12 act 5.0, hcDAF12 agonist 22.1 | DAX1 conf 19.6 | SF1 mutant ctr 8.4 | LXRb hcDAF ctr inactive | hcDAF12 conf 36.9
Cc1ccc(Cn2cc(CN3[C@H](Cc4ccccc4)COc4cc(Br)ccc4S3(=O)=O)nn2)cc1	none (no result: DAX1 inh-2)
C/C(=N\NC(=O)c1ccc(CN(C)S(=O)(=O)c2ccc(C)cc2)cc1)c1ccc(OC(F)F)cc1	none
CC(C)c1ccc(/C=C/C(=O)N2CCCCCC2)cc1	none
O=C(Nc1ccc([N+](=O)[O-])cc1)c1ccc(S(=O)(=O)N2CCCC2)cc1	none
NC(=O)NOCc1ccccc1F	none (no result: DAX1 inh-2)
Cc1ccc(C(=O)N2CCOCC2)cc1[N+](=O)[O-]	none
CN(Cc1ccccc1F)C(=O)Cn1c(-c2cncs2)nc2ccccc21	none (no result: DAX1 inh-2)
COc1ccc(NC(=O)CCCC(=O)c2ccccc2)cc1OC	none
Cc1c(NC(=O)c2ccc(-c3ccccc3)cc2)cccc1C(=O)O	DAX1 inh-1 6.6, hgDAF12 agonist 27.3, hcDAF12 agonist 10.6 | DAX1 conf 15.1 | SF1 mutant ctr 7.7 | LXRb hcDAF ctr inactive | hcDAF12 conf 12.9
Cc1ccc(/C=N/Nc2nc3ccccc3s2)o1	DAX1 inh-1 6.2, hgDAF12 agonist 12.8, ssDAF-12 act 2.8, hcDAF12 agonist 21.3 | DAX1 conf 15.8 | SF1 mutant ctr 9.1 | LXRb hcDAF ctr inactive | hcDAF12 conf 20.5
CCOC(=O)c1sc(=NC(=O)c2ccccc2Br)n(C)c1C	DAX1 inh-1 7.4, hgDAF12 agonist 11.4, hcDAF12 agonist 12.8 | DAX1 conf 9.6 | SF1 mutant ctr 4.2 | LXRb hcDAF ctr inactive | hcDAF12 conf 10.1
O=C(Nc1ccc([N+](=O)[O-])cc1)C(=O)Nc1cccc(C(=O)O)c1	DAX1 inh-1 5.4, hgDAF12 agonist 13, ssDAF-12 act 2.7, hcDAF12 agonist 11 | DAX1 conf 12 | SF1 mutant ctr 8.5 | LXRb hcDAF ctr inactive | hcDAF12 conf 25
CC(=O)Nc1ccc(CCc2nc3ccccc3[nH]2)cc1	none

Compound activity as filed in PubChem BioAssay.
